# Data as given in ChEMBL document CHEMBL3988442, “University of Dundee, Small-Polar-MMV Screening Library” (2021).
# In all, about 69,000 compounds went through this assay and about 1,000 (1.4%) showed an effect of 50% or more. Only a selection was taken, and strong results are over-represented in it overall.
# Test system: Leishmania donovani
# Assay: Leishmania intramacrophage assay
# Type: functional, organism-based
# Parameters: scale not given: in the data most compounds retested in dose-response had high values
smiles,measurement,setting,value
CNC(=O)C1Cn2ccnc2C2(CCN(Cc3cccc(C)n3)CC2)O1.O=C(O)C(F)(F)F (stereo not drawn),Percent Effect,"30 µM, 30.03 µM",-9.841%
NCC1CCCN(c2nc(-c3ccccc3)nc3c2CCNCC3)C1 (stereo not drawn),Percent Effect,"30.3 µM, […]",17.41%
NCC1CN(c2nc(-c3ccccc3)nc3c2CCNCC3)CCO1 (stereo not drawn),Percent Effect,"30 µM, 30.03 µM",6.18%
N#CC1CCCN(c2nc(-c3ccccc3)nc3c2CCNCC3)C1 (stereo not drawn),Percent Effect,"30 µM, 30.03 µM",83.36%
CCOCCCNC(=O)c1cc(Br)c2c(c1)OCCO2,Percent Effect,"30.3 µM, […]",32.12%
CCC(C)(C)NC(=O)Cn1nc(C)nc1-c1ccccc1,Percent Effect,"30.3 µM, […]",-5.337%
CC1(C)CNC(=O)c2nc(CCN3CCC(O)CC3)[nH]c2C1,Percent Effect,"30.3 µM, […]",-12%
O=C1[C@@H]2CN(Cc3cc4ccccc4o3)C[C@]2(C(=O)O)CN1CC1CC1,Percent Effect,"30.3 µM, […]",10.9%
CSCC[C@H](NC(C)=O)c1nc(CCc2ccccc2)n[nH]1,Percent Effect,"30.3 µM, […]",10.23%
NC(=O)c1ccccc1NC(=O)CCN1CCN(CCO)CC1,Percent Effect,"30.3 µM, […]",10.76%
CCCOCCn1ncc(N2CCc3ccccc3C2)cc1=O,Percent Effect,"30.3 µM, […]",-24.62%
CCCc1ccc(C(C)Nc2ncnc3c2CCNC3)cc1 (stereo not drawn),Percent Effect,"30.3 µM, […]",81.31%
Cc1ccc(C(=O)N(CC2CCCO2)c2ccncc2)o1 (stereo not drawn),Percent Effect,"30.3 µM, […]",23.81%
COc1ccc2c(ccn2CCC(=O)O)c1,Percent Effect,"30 µM, 30.03 µM",9.834%
CCNC(=O)NC(C)c1nc(-c2ccc(Br)cc2)no1 (stereo not drawn),Percent Effect,"30.3 µM, […]",26.95%
COC1COC2(CCN(C(=O)c3ccccc3F)CC2)C1 (stereo not drawn),Percent Effect,"30.3 µM, […]",35.35%
C[C@H]1C[C@H]2CN(C(=O)c3cccc4c3OCCO4)CC[C@H]2O1,Percent Effect,"30.3 µM, […]",-11.14%
CCN(C)Cc1nc(-c2ccccc2NS(C)(=O)=O)oc1C,Percent Effect,"30.3 µM, […]",2.546%
O=c1cc(N2CCc3ccccc3C2)cnn1CCC1CCOC1 (stereo not drawn),Percent Effect,"30.3 µM, […]",44.37%
O=C(NCC1CC1)Nc1cccc(N2CCN(CC3CC3)CC2)c1,Percent Effect,"30 µM, 30.03 µM",-6.352%
COc1ccc(CN2C[C@@H](CN(C)CCO)[C@@H](CO)C2)cc1Cl,Percent Effect,"30.3 µM, […]",33.72%
CS(=O)(=O)N1CCO[C@@H]2CN(C(=O)C3CCOC3)CC[C@@H]2C1 (stereo partly drawn),Percent Effect,"30.3 µM, […]",29.21%
CCN(CCSc1ccccc1)C(=O)c1cn([C@H]2CC[C@@H](N)CC2)nn1,Percent Effect,"30.3 µM, […]",13.68%
NC(=O)C1CCN(C(=O)Cc2ccc(Cl)c(Cl)c2)CC1,Percent Effect,"30.3 µM, […]",12.37%
CC1CCc2n[nH]c(C(=O)NCCCc3ccccn3)c2C1 (stereo not drawn),Percent Effect,"30.3 µM, […]",-2.29%
Cc1cc(C)n(CC2CCCN2CC(=O)N(C)Cc2ccc(C)o2)n1 (stereo not drawn),Percent Effect,"30.3 µM, […]",94.04%
Cc1ccc2c(ccn2CCC(=O)NC[C@@H]2CCCN3CCCC[C@H]23)c1,Percent Effect,"30 µM, 30.03 µM",28.72%
O=C(c1csc(-c2ccc(C(F)(F)F)cc2)n1)N1CCCNCC1,Percent Effect,"30.3 µM, […]",53.12%
COc1ccc(CN2CC[C@@H](O)[C@@H]2Cc2ccccc2)cc1.O=C(O)C(F)(F)F,Percent Effect,"30 µM, 30.03 µM",-18.25%
COc1c(C2CCCN2C(=O)c2c[nH]c3ncccc23)c(C)nn1C (stereo not drawn),Percent Effect,"30 µM, 30.03 µM",-19.02%
Cc1cc(N2CCCC(O)(CN(C)C)CC2)nc(-c2ccccc2)n1 (stereo not drawn),Percent Effect,"30.3 µM, […]",63.47%
CC(C)OCCC(=O)NS(=O)(=O)N1CCOc2ccccc21,Percent Effect,"30.3 µM, […]",-11.14%
CS(=O)(=O)N1CCC2(CC1)CC(NCc1ccco1)c1ccccc12.O=C(O)C(F)(F)F (stereo not drawn),Percent Effect,"30.3 µM, […]",16.74%
Cc1ccc(C(=O)N2Cc3c(CN(C)C)nn(C)c3C2)cc1C.O=C(O)C(F)(F)F,Percent Effect,"30.3 µM, […]",35.58%
CO[C@@H]1CCN(C(=O)c2cc(C)on2)C[C@@H]1Cc1ccccc1,Percent Effect,"30.3 µM, […]",52.23%
CCCOC(C)C(=O)NCc1cc2n(n1)CCCN(C1CCCCC1)C2 (stereo not drawn),Percent Effect,"30.3 µM, […]",20.03%
O=C(Nc1cc(C(F)(F)F)c[nH]c1=O)C1CCCO1 (stereo not drawn),Percent Effect,"30.3 µM, […]",65.61%
CC(C)c1nc(C(=O)N2C[C@H]3CC[C@@H]2CN(C2CCOCC2)C3)cs1,Percent Effect,"30.3 µM, […]",12.76%
CS(=O)(=O)NC[C@]12COC[C@H]1CN(CC1CCC1)C2.O=C(O)C(F)(F)F,Percent Effect,"30.3 µM, […]",80.19%
CS(=O)(=O)NC[C@]12COC[C@H]1CN(CCc1ccccc1)C2.O=C(O)C(F)(F)F,Percent Effect,"30.3 µM, […]",17.9%
CS(=O)(=O)NC[C@]12COC[C@H]1CN(CC1CCCC1)C2.O=C(O)C(F)(F)F,Percent Effect,"30 µM, 30.03 µM",-6.018%
O=C(Nc1cnccn1)[C@H]1CC[C@@H]2[C@@H](CCN2Cc2ccccn2)O1.O=C(O)C(F)(F)F,Percent Effect,"30.3 µM, […]",28.13%
CC(O)CCN(C)C(=O)Nc1cccc(F)c1 (stereo not drawn),Percent Effect,"30.3 µM, […]",1.493%
Cl.Clc1ccccc1CN1CCc2nc(C3CCCNC3)ncc2C1 (stereo not drawn),Percent Effect,"30.3 µM, […]",6.249%
Cl.Clc1ccccc1CN1CCc2nc(C3CCNCC3)ncc2C1,Percent Effect,"30.3 µM, […]",3.749%
Cl.Clc1cccnc1OC1CCNCC1,Percent Effect,"30.3 µM, […]",14.95%
Cl.Cl.c1ccc2c(c1)C(NC1CCCC1)CC21CCNCC1 (stereo not drawn),Percent Effect,"30.3 µM, […]",32.48%
Clc1ccccc1C1(c2ccnc(CC3CC3)n2)CCNCC1,Percent Effect,"30 µM, 30.03 µM",93.39%
Clc1ccccc1C1(c2ccnc(C3CC3)n2)CCNCC1,Percent Effect,"30.3 µM, […]",94.79%
Clc1ccccc1C1(c2ccnc(C3CCCC3)n2)CCNCC1,Percent Effect,"30.3 µM, […]",99.4%
OC1(CN2CCC(Cc3ncccn3)CC2)CCOCC1,Percent Effect,"30.3 µM, […]",5.693%
c1ccc2ncc(CC3CCNCC3)cc2c1,Percent Effect,"30.3 µM, […]",-17.37%
Cn1cc(-c2cnc(N3CCOCC3)nc2)cc1C(=O)N1CCCC1,Percent Effect,"30.3 µM, […]",13.22%
O=C(NCc1ccccc1-n1cccn1)N1CCC(N2CCCC2)C1 (stereo not drawn),Percent Effect,30 µM,13.6%
O=S(=O)(NC1=NCN(CCc2ccccc2)CN1)c1ccc(F)cc1,Percent Effect,"30.3 µM, […]",1.728%
CCc1cc(C(=O)N2CCC(C3CCN(c4ncccn4)CC3)C2)on1 (stereo not drawn),Percent Effect,"30.3 µM, […]",4.034%
Cc1nc(NCCc2ccccc2)cc(C(=O)N2CCOCC2)n1,Percent Effect,"30.3 µM, […]",21.35%
CCn1c(-c2ccccc2)nn(CC(=O)NCCc2c[nH]cn2)c1=O,Percent Effect,"30.3 µM, […]",22.36%
Cc1cc(=O)c(C(=O)N(C)Cc2ccc(Cl)c(F)c2)c[nH]1,Percent Effect,"30.3 µM, […]",24.44%
Cc1cnn(C2CCCN(C(=O)c3cn4ccccc4n3)C2)c1 (stereo not drawn),Percent Effect,30 µM,-3.479%
CCNC(=O)CN1CCN(Cc2nc3c(F)cccc3n2CC)CC1,Percent Effect,30 µM,25.75%
Cn1cc(CCCN2CCN(Cc3cccc(O)c3)CC2)cn1,Percent Effect,"30.3 µM, […]",7.791%
Cc1nc(C)c(C)c(NCc2cnn3cccnc23)n1,Percent Effect,"30.3 µM, […]",15.17%
